PubChem BioAssay AID1508600 (Functional Genomics Laboratory (NCATS/FGL), 2020)
Screen size: about 53,000 sequences; about 3,700 (7%) were called active. The full list was thinned out, with actives kept by preference. Values without a mark were called inactive.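 Rule for the calls: active = gene knockdowns whose robust z-score for IL-1 alpha signal is at least 2 or at most -2, so actives lie on both sides; inactive = the rest.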

Test: Components of the Cytosolic LPS Sensing Pathway: Gene Identification via Genome-wide siRNA Screen;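 note: robust z of the log signal after scaling to non-targeting control siRNA wells of the plate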
Settings: RAW264.7 macrophages, IL-1a HTRF, actives lie on both sides, screened at 100 nM (by protocol), cells primed 5 h with Pam3CSK4 first
Outline: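 IL-1a HTRF of supernatants after 24 hour LipidA transfection of Pam3CSK4-primed (5 hours) RAW264.7 cells, 48h post-siRNA transfection (100 nM). Scores: percent of plate negative-control median, then log-based robust z-score.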

Sequence | z-score
GGGCCAAAUAGCUAUGCAGTT against Aldoc | -0.309
GGAAAGACAAAAUCUAUGATT against Peg3 | -0.777
GGUCUUUAGAAUUAGGCUCTT against Pml | 0.188
CGAGAAAGUAUUGACCGAGTT against Anxa5 | -0.524
GGUGAUGCGCCUGAAGGAUTT against Ntng2 | -0.668
GGAAAUUACCUUGAUGAUGTT against Anxa4 | -1.59
GCUAAUACUGAAAUCGAUGTT against Ccdc73 | 1.02
GGCCAAAGCUGAUAUGACATT against Ankef1 | 2.23 (active)
CGAGUGCUUCUCUUGACAUTT against Mrpl22 | -0.43
CCGUAGUAGAGAAAUUACATT against Exoc6 | 0.419
GUUCCUGUUCCACUACUGCTT against Sts | -2.32 (active)
GGAAGAGACUUAUAAUGGUTT against Olfr1214 | 1.28
GGUGUUGAGAUCCACAAGGTT against Tceanc2 | -2.44 (active)
CGAUGAGCUAAGAGAGUCCTT against Cand2 | 3.09 (active)
GGAAGAUGCCUACUUCAGATT against 4632433K11Rik | 2.5 (active)
GGAGAACUAUUCAGAAACUTT against Btbd11 | -0.0178
GGACUGCCUUAUGCUACGATT against Setd5 | -0.44
GGCAGAGUUUGAAAAGAUCTT against Parp16 | -1.42
GGAGAUGCCAGAGGUCAAATT against Gzmk | 2.08 (active)
CCUUGUUCCCGAAAUACCGTT against Krr1 | -0.471
GGAAAAUCAACAGCAUCAATT against Olfr661 | -0.642
GGACGGAGGAUUCUGAAACTT against Prepl | 2.42 (active)

Sequence | z-score
GGCUUGGUGGGACAGAUAUTT against Ccdc51 | -1.82
GGCUCAAAGUCCUCAGAGCTT against Atp6v1e1 | -2.15 (active)
GCAGGAUAUGUAAAGGUUUTT against Gimap3 | -0.924
GCUACGUAAACGGAAGGCUTT against Abraxas1 | 0.272
GGUUAAUCUUAACAACAUCTT against Tmod1 | 0.266
GCAAGUCCUAGUGUCCUGATT against N6amt1 | -0.213
GCAGUACUAAGGAAGAUAUTT against Nudcd1 | -0.842
GCCCUCAUUUGUCCUACAUTT against Arhgef2 | 0.202
GGACUUGAUUAUCUACACUTT against Stk24 | -2.24 (active)
GGAGUUGUUGUGCUUUUAATT against Tmem45a | 3.02 (active)
GGAGGAACCUCAGAAACAGTT against Knstrn | -2.19 (active)
GGUGCAAGAUAGUACGAUGTT against Gle1 | -0.649
CCAUACAGAGGUGACAGUUTT against Olfr816 | -0.23
CGAUGAGACCAACAUCUUUTT against Gpr162 | 0.476
GGAAAACAAACCACAGCCATT against Tpbpa | -2.66 (active)
GGCUCACAGGACCUAUUUCTT against Col6a6 | -3.15 (active)
CCUCAAUUGGAUAAAGAAGTT against Gzma | 1.7
GGAGGCUUUUCAGACCAAGTT against 3830406C13Rik | 0.334
GGAGAGGUGGUAUUGUUGGTT against Olfr1297 | 0.29
CGCAAGAGUUCCUUUUUUUTT against Sla | 0.671
GCAGUUGCGUUCUAUUGAATT against Ccdc86 | 0.179
GCCUCAUUAUGAGUUGGCATT against Olfr1419 | -2.51 (active)

Sequence | z-score
CCAGGUGAAAACCAGGAUATT against Olfr205 | 0.925
GGCUUCCCGGAGUAACAAUTT against Dlgap1 | -0.742
GCACUUUGUAUAUCUUUCCTT against Btd | 1.51
GGUAGUGCCAUAAUUUCUGTT against Nipal2 | -0.782
GGAGGUCUACAUUUAUUAATT against Dera | 1.31
GGAAGACUUCGUGUUGACATT against Proz | 0.223
GGGAUUGUGUGAAUCAUACTT against Tmem230 | -1.27
GCGUGUUGAAUUGAGGAAGTT against Galnt11 | 4.15 (active)
GGAUUAAGAAAGAAACAGGTT against Zfp438 | -0.387
GCCGUCACAAGAACUGAACTT against Apon | -0.24
CCACCAAGGAGACAUAGAUTT against Nans | 2.85 (active)
CCUAAAAGCAGGCCAAAAUTT against Dhx29 | -1.26
GGUUUUUGUCCCAUCUUGGTT against Zc3h12d | 0.228
GGACUUUCGUCGUACUCGUTT against Terf1 | -1.73
GGCCAUGAAUCUUGUUGGGTT against Scg5 | -0.684
GCUUUGUGAUGGAUUACUATT against Ccl4 | 1.85
GGAGAUGCUGUUCUUUCCGTT against Casc3 | -1.18
GCAUAGUGACCAUGGAUAATT against Olfr807 | 0.95
GGACUUCUCAUCCUAUUUATT against Iah1 | -0.638
CCAGUGUUGGUAACAAUAUTT against Stat4 | 0.0489
GGACCUGUAUUCUCAGGGATT against Lce1a2 | -0.251
GGCAAGCUGUAAAAGAUGCTT against Noc3l | 3.32 (active)

Sequence | z-score
CCUUGCAGCAUCAGGACUUTT against Ascl2 | 4.06 (active)
CGCAGUGGACUCAUCUUGATT against Sestd1 | -0.65
GCCUUUACACUAAUGAUAATT against Cilp | 0.455
GGAUCUUUUCAGGUUCUAATT against Olfr659 | 0.377
GGAUGUCUUUUUAAGGUUUTT against Eid1 | 0.987
CGUUAACUCUCGGACGAUCTT against Fitm1 | 0.576
GGACAUCGGAUUCUACACCTT against Psg19 | 0.531
GGCCAUGGUUUCAAAAACATT against Rspo2 | -1.33
GGCCUUUAAGAGUUUCCAUTT against A230052G05Rik | 2.1 (active)
GGUGGUGAACUGUUUGACCTT against Pnck | -1.58
GGCUGACCUUCUGUGCUGATT against Olfr876 | -0.98
CGGAGUAGCGAUUAUGGUGTT against Art5 | -0.535
GGAAAUGCCACCAAAGAACTT against Slc38a11 | -0.168
GCUGGAGUUUCAGUCAAGGTT against Ctso | -0.355
GGACUGUGAUUGUUUCAGATT against Mep1a | -0.0817
GGUAUUUGGAGUACCCUUUTT against Arhgap11a | 0.196
GCAGCCUAUUACCUCAGACTT against Nwd2 | 1.02
GGAUGUAAGGCCUUUUUUATT against Esr2 | 0.676
GGAAUAUCCCAACAUCUGUTT against Upp1 | -0.899
GGCAGCCCUUUUGCUAAGATT against Neurod1 | -0.0737
GGUGGUUGAACAUAAGACUTT against Zfp688 | 1.27
CCCAAAUACCUACCAUCUCTT against Slc4a9 | -0.44

Sequence | z-score
GGGAAAACAGGUACGACUGTT against Odf1 | -0.743
CCAGAUGGAAAGCGAAAAATT against Thra | -0.27
GGGUGCUGUCAACAUAUGATT against Gabrq | 0.67
GCUGUCUAGUACAUCUGACTT against Cry2 | -0.32
GCCGACCACAGUACAAGACTT against Bivm | 1.08
GGUUGUUGGAAAAAUAGAUTT against Tmem175 | -0.0383
GGCUCUAAGCUAAAUAAAGTT against Kbtbd4 | -0.249
GGUCAUUCUAAUGACAAUCTT against Atg14 | -0.014
GGUAUGCAGUGAAGAGGAUTT against Paqr9 | 2.52 (active)
CCUCAUGUUAAUCUGGAGATT against Gabre | 0.0167
GGACUUGGUUUAUGAAACATT against Kif9 | -1.33
GAAAAGAAUUCCAGAAGAUTT against Sec61g | 1.19
GGGUUUCGCUAGAACCAUUTT against Plekhg5 | -0.541
GGUAUUUAGUAAACACCCATT against Edar | 0.413
GGUGGAAUUCAUUUUGACATT against Dnajb6 | -0.42
GCUGGACACGGAAGGUAUATT against Igsf8 | -0.595
GGAAAACAACAUGAUCGUGTT against Nadk | -0.137
CGGAUUAGAAGAGCCAAACTT against Cd59b | 0.352
CCAGAAGAGUACUGUUUUATT against Tpm4 | 2.17 (active)
CCAAAGAUACCAUAGGAUUTT against Zc3h12a | 1.05
